The test system of one assay is Human papillomavirus type 1a protein E7 (residues 44-93). Put plainly: small molecules binding HPV E7 44-93 – biochemical, small-molecule microarray, residues 44-93, 635 nm fluorescence, primary screen (AID 1108).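 Further: E7 fragment applied at 1 µg/mL in TBST for 1 h at 4 C; score combines spot fluorescence with its signal to noise ratio.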 The following applies: fluorescence 635 nm, higher = more signal.
`COCCOC(=O)N1C(=O)[C@@]2(c3ccccc31)[C@H](C(=O)NC[C@H](O)c1ccccc1)[C@H]1C(=O)O[C@H](c3ccccc3)[C@H](c3ccccc3)N1[C@@H]2c1ccc(OCCO)cc1` yielded a composite z-score of 1.11.
Same read-out and setting: the figure for `[N-]=[N+]=NCc1ccccc1C[C@@]1(C(=O)NCC(O)CO)N=C(c2ccc(OCCCO)cc2)O[C@@H]1c1ccccc1CN=[N+]=[N-]` (stereo partly specified) is 1.06; for `COc1ccc(C#Cc2ccc3c(c2)[C@]2(C(=O)N3)[C@H](C(=O)NC[C@H](O)c3ccccc3)[C@H]3C(=O)O[C@H](c4ccccc4)[C@H](c4ccccc4)N3[C@@H]2c2ccccc2OCCO)cc1` it is 0.272; for `COC(=O)[C@@]1(Cc2ccccc2)[C@H]2c3cc(C(=O)N(C)C)n(Cc4cc(C)n(C)n4)c3C[C@H]2CN1C(=O)c1ccccc1` it is 1.02.
As for `C#CCN(C(/C=C/c1ccccc1)CO)C(C(=O)O)c1ccccc1` (stereo unspecified), the composite z-score was -0.943.
As to `COc1ccc([Si](C)(C)[C@@H]2[C@@H](CCn3cc([C@H](O)c4ccccc4)nn3)O[C@]3(C(=O)N(Cc4cccc(N5CCOC5=O)c4)c4ccccc43)[C@H]2C)cc1`, the composite z-score is -0.362.
Same read-out and setting: the figure for `Cc1ccc(S[C@]2(C(=O)O)CC(=O)N(C3Cc4ccccc4C3)[C@@H]2c2ccc(CO)cc2I)cc1` is -0.104; for `CCOC(=O)C[C@H]1[C@H](OC(=O)c2ccc(-c3ccccc3)cc2)[C@@H](NC(=O)Cc2ccc(OC)cc2)c2cc(OCCCO)ccc2N1C(=O)c1ccc2ccccc2n1` it is 1.13.
Regarding `COc1ccc([Si](C)(C)[C@@H]2[C@@H](CC(=O)N(CCO)Cc3ccccc3)O[C@]3(C(=O)N(C)c4ccccc43)[C@H]2C)cc1`, the composite z-score was determined as 0.906.
Still for that read-out and setting: the figure for `O=c1cccc(C=Cc2ccccc2)o1` is -0.64; for `O=C1OCC=C[C@H]2OC34C=CCN(c5ccc6ccccc6c5)C(=O)[C@H]3N(CCCO)C(=O)[C@@H]4[C@@H]12` (stereo partly specified) it is -0.522.
The compound `COCCOC(=O)N1C(=O)[C@@]2(c3cc(C#CC4=CCCCC4)ccc31)[C@H](C(=O)N1CCc3cc(OC)c(OC)cc3C1)[C@H]1C(=O)O[C@H](c3ccccc3)[C@H](c3ccccc3)N1[C@@H]2c1ccccc1OCCO` gave a composite z-score of 0.899.
The compound `COCCOC(=O)N1C(=O)[C@@]2(c3cc(C#CCC(C(=O)OC)C(=O)OC)ccc31)[C@H](c1ccccc1OCCO)N1[C@H](c3ccccc3)[C@H](c3ccccc3)OC(=O)[C@H]1[C@@H]2C(N)=O` came in with a composite z-score of 0.22.
Still for that read-out and setting: the figure for `CC(C)OC(=O)CC(=O)CC(O)c1ccc(C#N)cc1` (stereo unspecified) is 0.443.
For the compound `COC(=O)[C@@]1(Cc2ccc(OC)cc2)[C@H]2c3cc(C(=O)N(C)C)n(Cc4c(OC)[nH]cc(C)c4=O)c3C[C@H]2CN1C(=O)c1ccccc1`, the composite z-score is -0.117.
`O=C1C[C@@](C(=O)NC2CC2)(c2ccc([N+](=O)[O-])cc2)[C@@H](c2ccc(CO)cc2)N1CC12CC3CC(CC(C3)C1)C2` returned a composite z-score of 0.869.

Test system in a further assay: not listed separately
The experiment in a line: hepatitis C replication reporter changes, two-sided – Huh7 cells, luciferase reporter, HCV replication inhibitor project, primary screen (AID 1109).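 Further: huh7 hepatoma cells harbouring a luciferase neomycin HCV replicon reporter; luciferase luminescence as measure of HCV replicon replication; test concentration not given here.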 The following applies: Huh7 HCV replicon luciferase reporter, 48 h; higher = more signal. For orientation: In a reporter assay the amount or activity of a reporter protein is the signal.
`COc1ccc([Si](C)(C)[C@@H]2[C@@H](CC(=O)N3CCC[C@H]3CO)O[C@]3(C(=O)N(C)c4c(Br)cc(C)cc43)[C@H]2C)cc1` came in with a z-score of -2.05.
For the compound `CN(C)CCCCCCNC(=O)[C@H]1C[C@H]2C(=O)N[C@@H](CCCCN)C(=O)N2[C@H]1c1ccc(O)cc1`, the z-score is -0.181.
The same measure, in the same setting: the value for `COCC(=C=CC[C@H](O)c1ccc(OCCO)cc1)C[C@H](O)c1cc(Cl)cc(Cl)c1O` was -3.96; that for `COc1cc(C(O)C2C=CC3C(=O)N(c4ccccc4)C(=O)C3N2Nc2ccc(C#N)cc2)cc(OC)c1OC` (stereo unspecified) was 0.0783; that for `N#Cc1ccc(NN2C(C(O)c3ccc([N+](=O)[O-])cc3)C=CC3C(=O)N(c4ccccc4)C(=O)C32)cc1` (stereo unspecified) was 0.69.
On the same count and under the same terms, the figure for `CC(=O)NCCCC[C@@H]1NC(=O)[C@@H]2C[C@H](C(=O)NCCCCCCNC(=O)CS)[C@H](c3ccc(O)cc3)N2C1=O` is 0.391; for `CCOC(=O)C[C@H]1[C@H](OC(=O)Cc2ccc3c(c2)OCO3)[C@@H](NC(=O)c2ccc(-c3ccccc3)cc2)c2cc(OCCCO)ccc2N1C(=O)c1ccccc1` it is -1.25; for `O=C1O[C@@H](c2ccccc2)[C@@H](c2ccccc2)N2[C@@H](c3ccccc3OCCO)[C@]3(C(=O)Nc4ccc(C#CC5(O)CCCCCC5)cc43)[C@@H](C(=O)Nc3nc4ccccc4s3)[C@H]12` it is -3.09.
On to `Cc1ccccc1C(O)C1C=CC2C(=O)N(C)C(=O)C2N1N1CCCCC1` (stereo unspecified), for which the z-score was -0.18.
The compound `COCCOC(=O)N1C(=O)[C@@]2(c3ccccc31)[C@H](C(=O)Nc1nc3ccccc3s1)[C@H]1C(=O)O[C@H](c3ccccc3)[C@H](c3ccccc3)N1[C@@H]2c1ccc(OCCO)cc1` displayed a z-score of -2.05.
As for `CC(C)C[C@@H]1NC(=O)[C@H]2C[C@@H](C(=O)NCCCCCNC(=O)CS)[C@@H](c3cccc(OCCO)c3)N2C1=O`, the z-score is -0.265.
Same read-out and setting: the value for `COc1ccc(C#Cc2ccc3c(c2)[C@]2(C(=O)N3)[C@H](c3ccc(O)cc3)N3[C@H](c4ccccc4)[C@H](c4ccccc4)OC(=O)[C@H]3[C@@H]2C(=O)NC[C@H](O)c2ccccc2)cc1` was -1.63.
Consider `O=C1OCC=C[C@H]2OC34C=CCN(c5ccc(Cl)cc5)C(=O)[C@H]3N(CCCCCCO)C(=O)[C@@H]4[C@@H]12` (stereo partly specified), for which the z-score was -0.493.
`C=CCOC(=O)[C@H]1[C@@H]2C(=O)O[C@@H](c3ccccc3)[C@@H](c3ccccc3)N2[C@@H](c2ccc(OCCOC(=O)[C@@H]3C[C@@H]4C(=O)N5CCC[C@H]5C(=O)N4[C@@H]3c3ccc(O)cc3)cc2)[C@]12C(=O)Nc1ccccc12`: the z-score was -1.81.
With `CCCC[C@H]1OB(O)C[C@H]2C1=C(C)C[C@H]1C(=O)N(Cc3ccccc3)C(=O)[C@H]12`, the z-score came out at 0.885.
Compound `CCCC[C@@H]1C[C@H]1[C@@H](NC(=O)c1ccc(-c2ccccc2)cc1)c1ccc(-c2ccccc2)cc1` returned a z-score of -0.787.
With `COCC(=C=CC[C@@H](O)c1ccc(CO)o1)CCO`, the z-score was -0.711.
Still for that read-out and setting: the figure for `Cc1ccc(S[C@]2(C(=O)NCc3ccccc3)CC(=O)N(Cc3ccccc3Cl)[C@@H]2c2ccc(CO)cc2I)cc1` is -1.74; for `CC=CC(O)C1C=CC2C(=O)N(c3ccccc3)C(=O)C2N1Nc1ccc(C(C)C)cc1` (stereo unspecified) it is 0.837.
On the same count and under the same terms, the value for `COCCOC(=O)N1C(=O)[C@@]2(c3ccccc31)[C@H](C(=O)NC[C@H](O)c1ccccc1)[C@H]1C(=O)O[C@H](c3ccccc3)[C@H](c3ccccc3)N1[C@@H]2c1ccc(OCCO)cc1` was -1.33; that for `[N-]=[N+]=NCc1ccccc1C[C@@]1(C(=O)NCC(O)CO)N=C(c2ccc(OCCCO)cc2)O[C@@H]1c1ccccc1CN=[N+]=[N-]` (stereo partly specified) was -1.73; that for `COc1ccc(C#Cc2ccc3c(c2)[C@]2(C(=O)N3)[C@H](C(=O)NC[C@H](O)c3ccccc3)[C@H]3C(=O)O[C@H](c4ccccc4)[C@H](c4ccccc4)N3[C@@H]2c2ccccc2OCCO)cc1` was -2.86.
The same measure, in the same setting: the figure for `COC(=O)[C@@]1(Cc2ccccc2)[C@H]2c3cc(C(=O)N(C)C)n(Cc4cc(C)n(C)n4)c3C[C@H]2CN1C(=O)c1ccccc1` is -0.995.
`C#CCN(C(/C=C/c1ccccc1)CO)C(C(=O)O)c1ccccc1` (stereo unspecified) came in with a z-score of -0.206.
Same read-out and setting: the figure for `COc1ccc([Si](C)(C)[C@@H]2[C@@H](CCn3cc([C@H](O)c4ccccc4)nn3)O[C@]3(C(=O)N(Cc4cccc(N5CCOC5=O)c4)c4ccccc43)[C@H]2C)cc1` is -2.64.
For the compound `Cc1ccc(S[C@]2(C(=O)O)CC(=O)N(C3Cc4ccccc4C3)[C@@H]2c2ccc(CO)cc2I)cc1`, the z-score was -0.517.
Take `CCOC(=O)C[C@H]1[C@H](OC(=O)c2ccc(-c3ccccc3)cc2)[C@@H](NC(=O)Cc2ccc(OC)cc2)c2cc(OCCCO)ccc2N1C(=O)c1ccc2ccccc2n1`: the z-score was -1.92.
In the case of `COc1ccc([Si](C)(C)[C@@H]2[C@@H](CC(=O)N(CCO)Cc3ccccc3)O[C@]3(C(=O)N(C)c4ccccc43)[C@H]2C)cc1`, the z-score was -3.95.
With `O=c1cccc(C=Cc2ccccc2)o1`, the z-score was -0.854.
Same read-out and setting: the value for `O=C1OCC=C[C@H]2OC34C=CCN(c5ccc6ccccc6c5)C(=O)[C@H]3N(CCCO)C(=O)[C@@H]4[C@@H]12` (stereo partly specified) was -0.805; that for `COCCOC(=O)N1C(=O)[C@@]2(c3cc(C#CC4=CCCCC4)ccc31)[C@H](C(=O)N1CCc3cc(OC)c(OC)cc3C1)[C@H]1C(=O)O[C@H](c3ccccc3)[C@H](c3ccccc3)N1[C@@H]2c1ccccc1OCCO` was -1.35; that for `COCCOC(=O)N1C(=O)[C@@]2(c3cc(C#CCC(C(=O)OC)C(=O)OC)ccc31)[C@H](c1ccccc1OCCO)N1[C@H](c3ccccc3)[C@H](c3ccccc3)OC(=O)[C@H]1[C@@H]2C(N)=O` was -2.2.
The compound `CC(C)OC(=O)CC(=O)CC(O)c1ccc(C#N)cc1` (stereo unspecified) displayed a z-score of -0.259.
On to `COC(=O)[C@@]1(Cc2ccc(OC)cc2)[C@H]2c3cc(C(=O)N(C)C)n(Cc4c(OC)[nH]cc(C)c4=O)c3C[C@H]2CN1C(=O)c1ccccc1`, for which the z-score is -1.1.
The compound `O=C1C[C@@](C(=O)NC2CC2)(c2ccc([N+](=O)[O-])cc2)[C@@H](c2ccc(CO)cc2)N1CC12CC3CC(CC(C3)C1)C2` had a z-score of -2.39.
